Measurements taken from PubChem BioAssay.
Calls of active or inactive are those of the source.

Key:
[1] = compound effects on lung adenocarcinoma cell viability – A549, calcein-AM fluorescence, 48 h, basal, profiling panel (AID 1162); settings: higher = more signal
[2] = compound effects on differentiated 3T3-L1 adipocyte viability – cell-based, 3T3-L1 adipocytes, calcein-AM fluorescence, 48 h, basal, profiling panel (AID 1163); settings: 3T3-L1 adipocytes viability, higher = more signal
[3] = compound effects on hepatocellular carcinoma cell viability – HepG2, calcein-AM fluorescence, 48 h, basal, profiling panel (AID 1164); settings: higher = more signal
[4] = compound effects on multiple myeloma cell viability – MM1S, calcein-AM fluorescence, 48 h, basal, profiling panel (AID 1165); settings: higher = more signal;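 further: viability of MM1S multiple myeloma cells under basal unstimulated conditions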
[5] = calcein-AM signal in unstimulated myeloma cells – cell-based, calcein-AM fluorescence, 48 h, PK04 Diversity Set, profiling panel (AID 1166); settings: RPMI8226 myeloma viability, higher = more signal;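 further: cells grown under basal conditions without added stimulus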
[6] = JC-1 mitochondrial signal, unstimulated HepG2 cells – cell-based, JC-1 fluorescence, 24 h, 100 nL compound, profiling panel (AID 1167); settings: HepG2 mitochondrial potential, higher = more signal
[7] = JC-1 mitochondrial signal, unstimulated adipocytes – cell-based, JC-1 fluorescence, 3T3-L1 adipocytes, 24 h, 100 nL compound, profiling panel (AID 1168); settings: JC-1 mitochondrial fluorescence, higher = more signal, called active from +8 up or from −8 down
[8] = JC-1 mitochondrial signal, unstimulated myeloma cells – cell-based, JC-1 fluorescence, RPMI8226, 24 h, 100 nL compound, profiling panel (AID 1169); settings: JC-1 mitochondrial potential fluorescence, higher = more signal
[9] = JC-1 mitochondrial signal, unstimulated MM1S myeloma – cell-based, JC-1 fluorescence, 24 h, 100 nL compound, profiling panel (AID 1170); settings: MM1S mitochondrial potential, higher = more signal
[10] = resazurin metabolic signal in A549 cells – cell-based, resazurin fluorescence, 24 h, PK04 Diversity Set, profiling panel (AID 1171); settings: A549 viability, higher = more signal, called active from +8 up or from −8 down
Further: test concentration not given here.

SMILES | z-score [1] | z-score [2] | z-score [3] | z-score [4] | z-score [5] | z-score [6] | z-score [7] | z-score [8] | z-score [9] | z-score [10]
COC(=O)[C@@]1(Cc2ccccc2)[C@@H]2C(=CC(=O)[C@H]2CC(=O)C(=O)N(C)C)CN1C(=O)c1ccccc1 | 0.349 | 0.108 | 0.11 | -2.52 | -1.81 | 2.58 | -0.0995 (inactive) | -0.791 | -2.68 | -1.11 (inactive)
CC(C)(C)N1CC=CC23O[C@@H]4C=CCOC(=O)[C@@H]4[C@H]2C(=O)N(CCCCCCO)[C@@H]3C1=O (stereo not given in full) | -0.127 | -0.739 | -0.165 | 1.53 | 0.0749 | -0.403 | 0.567 (inactive) | 0.799 | -0.112 | -0.0435 (inactive)
COC(=O)[C@@]1(Cc2ccc(OC)cc2)[C@H]2c3cc(C(=O)N(C)C)n(CCO)c3C[C@H]2CN1C(=O)c1ccccc1 | -1.58 | 0.611 | -0.516 | -1.25 | -0.755 | -0.133 | -1.36 (inactive) | -0.577 | -0.327 | -0.0699 (inactive)
CO[C@]12C=C(Br)[C@@H](C[C@@H]1c1cccc(C)c1)[C@@]1(CO1)C2=O | -0.406 | 0.287 | -0.932 | -2.16 | -0.643 | -1.11 | -0.295 (inactive) | -0.107 | -0.693 | 0.862 (inactive)
CCOC(=O)[C@H]1[C@@H]2C(=O)N3CCC[C@H]3[C@H](O[Si](C(C)C)(C(C)C)C(C)C)[C@H]2C=C2CCN(S(=O)(=O)c3ccc(C)cc3)C[C@H]21 | 0.487 | 0.302 | -1.18 | -2.91 | -4.09 | 1.51 | -0.603 (inactive) | -1.06 | -0.814 | -0.742 (inactive)
CCOC(=O)c1ccc(NC(=O)O[C@H]2[C@H](OC(=O)Nc3ccc4c(c3)OCO4)[C@@H](OC(=O)Nc3ccc4c(c3)OCO4)[C@@H](OC)O[C@@H]2CO)cc1 | -0.742 | 0.558 | -1.09 | -1.05 | -0.141 | 0.305 | 0.463 (inactive) | -0.66 | -0.979 | -0.214 (inactive)
COCCCNC(=O)[C@@]1(Sc2ccc(C)cc2)CC(=O)N(C2CCCCC2)[C@@H]1c1ccc(CO)cc1 | -0.162 | 0.152 | -0.574 | -1.59 | -1.45 | -0.155 | 1.07 (inactive) | 0.855 | 0.2 | 0.377 (inactive)
COCCCNC(=O)[C@@]1(Cc2ccccc2N=[N+]=[N-])COC(c2ccc(OCCCO)cc2)=N1 | 0.552 | -0.707 | 0.815 | -0.919 | -0.0778 | 0.796 | 0.156 (inactive) | -0.408 | -1.21 | 0.992 (inactive)
CCCCC(O)C1C=CC2C(=O)N(c3ccccc3)C(=O)C2N1Nc1ccc(C(C)C)cc1 (stereo not given) | -0.341 | -1.52 | 1.6 | -0.603 | -0.216 | -1.29 | -1.04 (inactive) | -0.749 | -0.557 | -0.762 (inactive)
CC(C)N1CC=CC23O[C@@H]4C=CCOC(=O)[C@@H]4[C@H]2C(=O)N(CCCO)[C@@H]3C1=O (stereo not given in full) | 0.555 | 2.67 | -1.01 | 0.34 | -0.258 | -0.4 | 0.253 (inactive) | 0.354 | -1.5 | 0.108 (inactive)
C=CC[C@]1(C(=O)O)COC(c2ccc(OCCCO)cc2)=N1 | 0.083 | -0.206 | -0.148 | -0.0046 | -0.571 | 0.0919 | 0.224 (inactive) | -0.0187 | -0.116 | -0.408 (inactive)
CN(C)C(=O)[C@@]1(Cc2ccccc2CN=[N+]=[N-])N=C(c2ccc(OCCCO)cc2)O[C@H]1c1ccccc1CN=[N+]=[N-] | -0.446 | -0.182 | -1.29 | -1.42 | -3.77 | 1.11 | -1.34 (inactive) | -1.12 | -2.11 | -0.67 (inactive)
CCCC[C@@H]1C[C@H]1[C@@H](NC(=O)c1cccs1)c1ccc(C(F)(F)F)cc1 | -1.36 | -0.249 | -0.655 | -0.771 | -1.47 | -1.04 | -1.23 (inactive) | 0.404 | -0.917 | 0.724 (inactive)
C=CCOC(=O)[C@H]1[C@@H]2C(=O)O[C@@H](c3ccccc3)[C@@H](c3ccccc3)N2[C@@H](c2ccc(OCCOC(=O)[C@@H]3C[C@@H]4C(=O)N[C@@H](CCCCN(C)C)C(=O)N4[C@@H]3c3ccc(O)cc3)cc2)[C@]12C(=O)Nc1ccccc12 | -0.0988 | 0.887 | 0.52 | -0.305 | -0.0297 | -2.38 | 0.0411 (inactive) | -0.473 | -0.92 | 0.23 (inactive)
O=c1n(-c2ccccc2)c(=O)n2n1CC(COc1ccccc1)=C([C@H](O)CCc1ccccc1)[C@@H]2CO | -0.0498 | 0.725 | 0.787 | -1.44 | -2.34 | -1.2 | 0.0027 (inactive) | 0.0482 | -1.98 | -0.962 (inactive)
COC(=O)c1cn(C[C@@H](Cc2ccccc2)NC(=O)N[C@H](CO)CCc2oc(C(C)=O)c(C(=O)OC)c2C(=O)OC)nn1 | -0.282 | 0.53 | -0.0248 | 0.408 | 0.206 | 0.629 | 1.09 (inactive) | -0.0706 | 0.962 | 0.0604 (inactive)
